# In the supplement of paper PMC8728848:
# Many of the other results were omitted from the sample, so the strongest signals are more common in it than they were.
# B1: Epa9 (Candida glabrata), CAGL0A01386g (protein)
# chain: MGSSHHHHHHSSGLVPRGSHMDITPFAHYPRPEGCSSPPNAVSVGLHMDLYNYPYLYVKNPRTGFTNDTDSDADGETDGDSAGGIEGRAGQCWNPEYQDPNFPRYGYKKYGSFGSSDHVNGKISWDHNEFKEGCKPIMARLPTAYNYPAKITFSNFTMVLSGYFKPKSTGLYKFEIHADDFILFNFGSKNAFECCNREESIDNFGPYVAYAMWPNEADQELEVYLFEDSYYPIRLFYNNRDYHSKFMVGFYPPNTEEITYDFDGYLYMLDDTGNECKDSIRYKTVCDD
# Tests used:
# Test in all cases: glycan array binding signal (z-score within array); higher = stronger binding
# Conditions in all cases: glycan notation: IUPAC condensed, linker removed
# [1] = target: Gal(b1-4)GlcNAc(b1-3)Gal(b1-4)GlcNAc(b1-3)Gal(b1-4)GlcNAc(b1-3)Gal(b1-4)GlcNAc(b1-3)Gal(b1-4)GlcNAc(b1-3)Gal(b1-4)GlcNAc(b1-2)Man(a1-3)[Gal(b1-4)GlcNAc(b1-3)Gal(b1-4)GlcNAc(b1-3)Gal(b1-4)GlcNAc(b1-3)Gal(b1-4)GlcNAc(b1-3)Gal(b1-4)GlcNAc(b1-3)Gal(b1-4)GlcNAc(b1-2)Man(a1-6)]Man(b1-4)GlcNAc(b1-4)GlcNAc
# In short: (§1)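 Columns mapping to the same glycan were averaged after glycan names were converted to IUPAC-condensed notation. The data come from 3228 arrays in the Consortium for Functional Glycomics database, limited to those with an available protein sequence. Binding is reported as a within-array Z-score averaged across arrays of one protein sequence and across linkers.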
# [2] = target: Gal3S(b1-4)[Fuc(a1-3)]Glc6S
# In short: as §1
# Gal4S6S(b1-4)GlcNAc = target: Gal4S6S(b1-4)GlcNAc
# In short: as §1
# Gal6S(b1-3)GlcNAc = target: Gal6S(b1-3)GlcNAc
# In short: as §1
# [3] = target: GalNAc(b1-3)Gal(a1-6)Gal(b1-4)Glc
# In short: as §1
# GalNAc(b1-3)GlcNAc = target: GalNAc(b1-3)GlcNAc
# In short: as §1
# GalNAc3S(b1-4)GlcNAc3S = target: GalNAc3S(b1-4)GlcNAc3S
# In short: as §1
# GlcA(b1-6)Gal = target: GlcA(b1-6)Gal
# In short: as §1
# [4] = target: GlcNAc(a1-4)Gal(b1-4)GlcNAc(b1-3)Gal(b1-4)GlcNAc(b1-3)Gal(b1-4)GlcNAc
# In short: as §1
# [5] = target: GlcNAc(b1-6)Gal(b1-4)GlcNAc
# In short: as §1
# GlcNAc(b1-6)GalNAc = target: GlcNAc(b1-6)GalNAc
# In short: as §1
# Kdn(a2-3)Gal(b1-3)GlcNAc = target: Kdn(a2-3)Gal(b1-3)GlcNAc
# In short: as §1
# Kdn(a2-3)Gal(b1-4)GlcNAc = target: Kdn(a2-3)Gal(b1-4)GlcNAc
# In short: as §1
# [6] = target: Man(a1-2)Man(a1-3)[Man(a1-2)Man(a1-6)]Man
# In short: as §1
# [7] = target: Neu5Ac(a2-3)Gal(b1-4)GlcNAc(b1-3)Gal(b1-4)GlcNAc(b1-3)GalNAc
# In short: as §1
# [8] = target: Neu5Ac(a2-3)Gal(b1-4)[Fuc(a1-3)]GlcNAc(b1-3)Gal
# In short: as §1
# [9] = target: Neu5Ac(a2-3)Gal(b1-4)[Fuc(a1-3)]GlcNAc(b1-3)Gal(b1-4)GlcNAc
# In short: as §1
# [10] = target: Neu5Ac(a2-3)Gal(b1-4)[Fuc(a1-3)]GlcNAc(b1-6)[Gal(b1-3)]GalNAc
# In short: as §1
# [11] = target: Neu5Ac(a2-3)[GalNAc(b1-4)]Gal(b1-4)Glc
# In short: as §1
# [12] = target: Neu5Ac(a2-6)Gal(b1-3)GlcNAc(b1-3)[Gal(b1-4)GlcNAc(b1-6)]Gal(b1-4)Glc
# In short: as §1
# [13] = target: Neu5Ac(a2-6)Gal(b1-4)GlcNAc(b1-2)Man(a1-3)[Man(a1-6)]Man(b1-4)GlcNAc(b1-4)GlcNAc
# In short: as §1
# [14] = target: Neu5Ac(a2-6)Gal(b1-4)GlcNAc(b1-3)[Neu5Ac(a2-6)Gal(b1-4)GlcNAc(b1-6)]GalNAc
# In short: as §1
# [15] = target: Neu5Ac(a2-6)Gal(b1-4)GlcNAc(b1-6)[Gal(b1-3)GlcNAc(b1-3)]Gal(b1-4)Glc
# In short: as §1
# [16] = target: Neu5Ac(a2-6)GalNAc(b1-4)GlcNAc
# In short: as §1
# Neu5Gc(a2-6)GalNAc = target: Neu5Gc(a2-6)GalNAc
# In short: as §1
binder,measurement,setting,value
B1,glycan array binding signal (z-score),[1],4.6
same,glycan array binding signal (z-score),[2],-0.318
same,glycan array binding signal (z-score),Gal4S6S(b1-4)GlcNAc,-0.491
same,glycan array binding signal (z-score),Gal6S(b1-3)GlcNAc,-0.361
same,glycan array binding signal (z-score),[3],-0.468
same,glycan array binding signal (z-score),GalNAc(b1-3)GlcNAc,-0.486
same,glycan array binding signal (z-score),GalNAc3S(b1-4)GlcNAc3S,-0.441
same,glycan array binding signal (z-score),GlcA(b1-6)Gal,-0.198
same,glycan array binding signal (z-score),[4],-0.462
same,glycan array binding signal (z-score),[5],0.361
same,glycan array binding signal (z-score),GlcNAc(b1-6)GalNAc,-0.467
same,glycan array binding signal (z-score),Kdn(a2-3)Gal(b1-3)GlcNAc,-0.454
same,glycan array binding signal (z-score),Kdn(a2-3)Gal(b1-4)GlcNAc,-0.394
same,glycan array binding signal (z-score),[6],-0.635
same,glycan array binding signal (z-score),[7],-0.387
same,glycan array binding signal (z-score),[8],-0.474
same,glycan array binding signal (z-score),[9],-0.253
same,glycan array binding signal (z-score),[10],-0.217
same,glycan array binding signal (z-score),[11],-0.447
same,glycan array binding signal (z-score),[12],0.392
same,glycan array binding signal (z-score),[13],-0.06
same,glycan array binding signal (z-score),[14],-0.357
same,glycan array binding signal (z-score),[15],-0.304
same,glycan array binding signal (z-score),[16],-0.519
same,glycan array binding signal (z-score),Neu5Gc(a2-6)GalNAc,-0.467
